According to PubChem BioAssay (NCATS):
Records with an inconclusive call do not appear. Values without a mark were called inactive. Activity calls are given as the source filed them. The call rests on the fitted dose curve; in most records, active means well fitted inhibition curve with a large enough effect; inconclusive means small, poorly fitted or top-dose-only effect; inactive means flat fitted curve, though single readings scatter. *1 amine or outer side, *2 acyl side, *3 side chain or, on linkers, in order; H or OH if unused. Where a SMILES comes first, the peptide text is derived from it. [ ]: non-standard residue; d: D form. The star is where a group is joined. X4 = CC(C)=CCc1cc(C(O)C(N[*:1])C(=O)[*:2])ccc1O; AFC = O=c1cc(C(F)(F)F)c2ccc(N*)cc2o1

target: Calcium and integrin-binding protein 1 (Homo sapiens) (UniProt Q99828); test: Primary qHTS for Identification of Calcium Integrin Binding Protein 1 (CIB1) Competitor (AID 1508620); details: CIB1-GST / FITC-alphaIIb peptide fluorescence polarization; series mostly up to 114 µM; activity change, negative = inhibition: at the top concentration;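 further: GST tagged CIB1 binding a fluorescein labelled alphaIIb integrin peptide tracer; top concentration of the series differs between compounds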
Procedure, shortened: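 Fluorescence polarization competition: CIB1-GST (1 uM final) preincubated with compound 15 min at room temperature, then FITC-labeled alphaIIb peptide (100 nM final) added for another 15 min. Polarization read at Ex 480/Em 540.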
On the % scale 0 is the no-effect control and ±100 the full control effect.

Sequence of Calcium and integrin-binding protein 1 (Homo sapiens) (Q99828 whole entry, looked up): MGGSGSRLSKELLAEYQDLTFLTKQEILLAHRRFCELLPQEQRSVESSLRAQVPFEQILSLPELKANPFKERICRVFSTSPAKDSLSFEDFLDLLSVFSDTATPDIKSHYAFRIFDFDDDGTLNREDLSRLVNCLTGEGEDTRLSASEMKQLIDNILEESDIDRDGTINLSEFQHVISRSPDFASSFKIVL

Row | SMILES | activity change, negative = inhibition
1 | CC(C)=CCc1cc(C(O)C2NC(=O)CNC(=O)C(Cc3c[nH]c4ccccc34)NC(=O)C3CCCN3C(=O)CNC(=O)C(C(C)C)NC(=O)CNC2=O)ccc1O (stereo not drawn) (cyclo(G[X4]GVGPW); configuration not given here) | -4.64% [at 30.2 µM]
2 | COC(=O)CCC(=O)OC[C@]1(C)CCC[C@@]2(C)C3CC[C@]4(C)C=CC3(CCC12)C4 (stereo partly drawn) | 5.12% [at 57.7 µM]
3 | C=C1[C@@H]2CC[C@@H]3[C@@](CCC4C(C(=O)O)(C(=O)O)C[C@@H](O[C@@H]5O[C@H](CO)[C@@H](O)[C@H](O)[C@H]5OC(=O)CC(C)C)C[C@]43C)(C2)[C@H]1O (stereo partly drawn) | 1.91% [at 30.2 µM]
4 | FC(F)(F)c1cc(-c2ncn(/C=C\c3nnco3)n2)cc(C(F)(F)F)c1 | -1.96%
5 | CC(C)=CCC[C@](C)(O)[C@H]1CC[C@]2(C)[C@@H]1[C@H](O)CC1[C@@]3(C)CC[C@H](O)C(C)(C)[C@@H]3[C@@H](O[C@@H]3O[C@H](CO)[C@@H](O)[C@H](O)[C@H]3O[C@@H]3O[C@H](CO)[C@@H](O)[C@H](O)[C@H]3O)C[C@]12C (stereo partly drawn) | 0.05% [at 30.2 µM]
6 | C[C@@H]1C[C@H]2O[C@@H]2/C=C\C=C\C(=O)Cc2c(Cl)c(O)cc(O)c2C(=O)O1 | -11.2% [at 30.2 µM]
7 | COC(=O)C[C@H]1C(C)(C)[C@H](OC(=O)C(C)C)[C@@]2(O)C(=O)[C@]1(C)C1CC[C@]3(C)C(CC(=O)O[C@H]3c3ccoc3)[C@]13O[C@@H]32 (stereo partly drawn) | 2.94% [at 30.2 µM]
8 | C=C1C(=O)O[C@@H]2/C=C(\C)C(=O)/C=C/[C@](C)(O)C[C@@H](OC(=O)C(C)C)[C@@H]12 | -5.18% [at 57.7 µM]
9 | CCC1=CC2CN(C1)Cc1c([nH]c3ccccc13)[C@@](C(=O)OC)(c1cc3c(cc1OC)N(C)[C@H]1[C@@](O)(C(=O)OC)[C@H](OC(C)=O)[C@]4(CC)C=CCN5CC[C@]31[C@@H]54)C2 (stereo partly drawn) | 0.993% [at 57.7 µM]
10 | C=C(C)C1CCC2(C(=O)O[C@@H]3O[C@H](CO[C@@H]4O[C@H](CO)[C@@H](O)[C@H](O)[C@H]4O)[C@@H](O)[C@H](O[C@@H]4O[C@@H](C)[C@H](O)[C@@H](O)[C@H]4O)[C@H]3O)CCC3(C(=O)O)C(CCC4C5(C)CCC(O)C(C)(C)C5CCC43C)C12 (stereo partly drawn) | 5.02% [at 30.2 µM]

system: not listed separately; test: Primary qHTS for inhibitors of nuclear receptor binding SET domain protein 2 (NSD2) in an isogenic RCH-ACV NSD2 p.E1099K mutant (9B) (AID 1645876); details: RCH-ACV (leukaemia line) NSD2 E1099K (9B) viability, CellTiter-Glo, 72 h; series mostly up to 44.9 µM; activity change, negative = viability loss: at the top concentration; further: nearly all actives have a fitted effect of over 70% in size; further: potency means the concentration at half of the fitted maximal effect

Row | SMILES | outcome | Potency | activity change, negative = viability loss
11 | COC1=CC(=O)CC(C)C12Oc1cc(OC)cc(O)c1C2=O (stereo not drawn) | inactive | – | –
12 | CC1=CC(=O)[C@H]2C(C)(C)CCC[C@]2(C)[C@@]1(O)CO | inactive | – | –
13 | COc1c/c(=C2\C=c3ccccc3=N2)[nH]/c1=C\c1[nH]c(C)cc1C | – | 5.78 µM (active) | –
14 | N=c1nc2n(cc1F)C1OC(CO)C(O)C1O2 (stereo not drawn) | – | 0.0578 µM (active) | –
15 | CC(=O)N[C@@H](Cc1c[nH]c2ccccc12)C(=O)N[C@@H](CCC(=O)O)C(=O)N[C@@H](Cc1cnc[nH]1)C(=O)N[C@@H](CC(=O)O)C(=O)Nc1ccc2c(C(F)(F)F)cc(=O)oc2c1 (Ac-WEHD-{AFC}) | inactive | – | –
16 | CC(C(O)/C=C/C(C)(C)O)C1CCC2(C)C3C(=O)C=C4C(CCC(O)C4(C)C)C3(C)CCC12C (stereo not drawn) | – | – | 4.18% [at 17.3 µM]
17 | CC1=C(CCC(C)O[C@@H]2O[C@H](CO)[C@@H](O)[C@H](O)[C@H]2O)C(C)(C)CCC1=O (stereo partly drawn) | – | – | -3.35%
18 | C=C1C(=O)O[C@H]2C1[C@H](OC(=O)/C(=C/CO)COC(=O)/C(C)=C/CO)CC(=C)[C@@H]1CC(=O)[C@@H](C)[C@@H]12 (stereo partly drawn) | – | 3.55 µM (active) | –
19 | CC1(C)CCC2(C(=O)OC3OC(CO)C(O)C(O)C3O)CCC3(C)C(=CCC4C5(C)CCC(O)C(C)(C(=O)O)C5CCC43C)C2C1O (stereo not drawn) | – | – | -6.74% [at 17.3 µM]
20 | COc1cc(O)cc(C)c1C(=O)O[C@H]1[C@@H](OC(C)=O)[C@H](n2ccc(=O)[nH]c2=O)O[C@@H]1CO | inactive [at 17.3 µM] | – | –
21 | CC1=C(/C=C/C(C)=C\C=C\C(C)=C/C(=O)O)C(C)(C)CCC1 | – | – | -16%
22 | O=C(c1ccc2nccnc2c1)N1CCCCC1 | – | – | -0.87%
23 | C=C1CCC2C(C)(C(=O)O)CCCC2(C)C1CCC(C)CC(=O)O (stereo not drawn) | – | – | -17.4%
24 | C[C@@]1(O)[C@H](O)[C@@H](CO)O[C@H]1n1ccc(N)nc1=O | – | 20.5 µM (active) | –
25 | Cn1cncc1C(N)(c1ccc(Cl)cc1)c1ccc2c(c1)c(-c1cccc(Cl)c1)cc(=O)n2C (stereo not drawn) | – | 4.17 µM (active) | –
26 | CC1=CCC(C(C)(C)O[C@@H]2O[C@H](CO[C@@H]3O[C@@H](C)[C@H](O)[C@@H](O)[C@H]3O)[C@@H](O)[C@H](O)[C@H]2O)CC1 (stereo partly drawn) | inactive [at 17.3 µM] | – | –
27 | CCOC(=O)C(CCc1ccccc1)NC1CSC(c2cccs2)CN(CC(=O)O)C1=O (stereo not drawn) | – | – | -2.02%
28 | O=C(/C=C/c1ccccc1)OC[C@]12O[C@H]1[C@@H](O)[C@@H]1C=CO[C@@H](O[C@@H]3O[C@H](CO)[C@@H](O)[C@H](O)[C@H]3O)[C@@H]12 | – | – | 3.36% [at 17.3 µM]
